In PubChem BioAssay (NCATS):
Active and inactive are the calls of the source.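 Rule for the calls: active = compounds whose dose series gives a full or clear partial fitted curve of increased nuclear translocation; inconclusive = weak partial curve or effect only at the top dose; inactive = no dose-dependent translocation response.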

Each molecule was assayed against Glucocorticoid receptor (Homo sapiens) (UniProt P04150) (assay: GR-GFP Redistribution (AID 450)). Conditions: U2OS GR-GFP nuclear translocation, laser cytometry, 2 h.
Potency is the fitted concentration of half-maximal effect.

Glucocorticoid receptor (Homo sapiens), sequence (P04150 whole entry, looked up): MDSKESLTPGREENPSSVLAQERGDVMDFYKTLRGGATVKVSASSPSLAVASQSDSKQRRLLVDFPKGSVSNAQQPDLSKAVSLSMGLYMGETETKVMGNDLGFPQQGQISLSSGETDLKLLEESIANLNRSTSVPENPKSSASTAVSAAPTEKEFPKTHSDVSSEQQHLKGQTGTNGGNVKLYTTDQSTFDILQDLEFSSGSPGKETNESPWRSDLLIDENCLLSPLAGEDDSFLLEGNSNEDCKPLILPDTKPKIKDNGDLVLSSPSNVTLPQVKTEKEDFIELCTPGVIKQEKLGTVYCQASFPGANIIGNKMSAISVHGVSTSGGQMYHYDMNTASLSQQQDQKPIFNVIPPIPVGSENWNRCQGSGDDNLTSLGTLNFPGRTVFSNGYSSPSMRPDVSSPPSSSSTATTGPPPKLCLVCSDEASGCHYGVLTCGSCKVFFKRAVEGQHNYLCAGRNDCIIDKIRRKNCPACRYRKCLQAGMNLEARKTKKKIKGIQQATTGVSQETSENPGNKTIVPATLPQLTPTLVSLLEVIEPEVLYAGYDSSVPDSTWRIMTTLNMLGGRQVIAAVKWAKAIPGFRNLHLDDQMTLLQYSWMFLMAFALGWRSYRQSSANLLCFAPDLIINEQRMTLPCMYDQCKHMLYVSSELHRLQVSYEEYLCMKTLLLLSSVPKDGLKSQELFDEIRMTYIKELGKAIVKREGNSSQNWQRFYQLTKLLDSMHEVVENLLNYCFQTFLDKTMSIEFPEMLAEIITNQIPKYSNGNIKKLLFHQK

Potency, inactive:
Cc1noc(C)c1-c1nccc(NCc2ccccc2)n1 > 46 µM, c1ccc(CNc2cc(-c3ccoc3)ncn2)cc1 > 46 µM, CN(Cc1ccco1)c1cc(-c2cccnc2)ncn1 > 46 µM, c1cncc(CNc2cc(-c3ccoc3)ncn2)c1 > 46 µM, CC(=O)NCCNc1nc(-c2c(C)noc2C)nc2ccccc12 > 46 µM, CC(=O)NCCNc1ccnc(-c2ccccc2C)n1 > 46 µM, Cc1cnc(CNc2ccnc(-c3cccc(NS(C)(=O)=O)c3)n2)cn1 > 46 µM, CCNc1ncc2nc(-c3cccc(C#N)c3)c(=O)n(CCC#N)c2n1 > 9.22 µM, c1ccc(CNc2nc(-c3ccoc3)nc3ccccc23)cc1 > 46 µM, COc1ccc(CNc2ccnc(-c3cccnc3)n2)c(OC)c1 > 46 µM, COCCn1c(=O)c(-c2cccc(F)c2)nc2cncnc21 > 9.22 µM, CN(Cc1ccco1)c1ccnc(-c2cccnc2)n1 > 46 µM, O=c1c(-c2cccc(Cl)c2)nc2cncnc2n1Cc1ccccc1 > 9.22 µM, CS(=O)(=O)Nc1cccc(-c2cncnc2Nc2ccccc2)c1 > 46 µM, COc1ccc(CNc2ncncc2-c2ccc(N(C)C)cc2)c(OC)c1 > 46 µM, COc1cccc(Cn2c(=O)c(-c3cccc(C#N)c3)nc3cnc(OC)nc32)c1 > 9.22 µM, O=c1c(-c2cccs2)nc2cncnc2n1-c1ccccc1 > 9.22 µM, Cn1cc(-c2nc3cncnc3n(C3CC3)c2=O)c2ccccc21 > 9.22 µM, Clc1ccccc1-c1nccc(NCCN2CCOCC2)n1 > 46 µM, COc1cccc(-c2cncnc2NCc2cnc(C)cn2)c1 > 46 µM, CN(C)C(=O)c1ccc(-c2nccc(-n3ccnc3)n2)cc1 > 46 µM, COc1cccc(-c2cncnc2NCc2cccs2)c1 > 46 µM, COc1ccc2[nH]cc(CCNc3ncncc3-c3cccnc3)c2c1 > 46 µM, COc1ccccc1-c1cc(Nc2ccn[nH]2)ncn1 > 46 µM, COc1ccccc1-c1cncnc1NCc1cccs1 > 46 µM, N#Cc1ccccc1-c1ccc2ncnc(NCCN3CCOCC3)c2c1 > 46 µM, CN(Cc1ccco1)c1ncncc1-c1cccnc1 > 46 µM, COc1ccc2[nH]cc(CCNc3ccnc(-c4ccc5c(c4)OCO5)n3)c2c1 > 46 µM, Cc1ccccc1-c1cc(NCc2cccnc2)ncn1 > 46 µM, CCNc1ncc2nc(-c3cccs3)c(=O)n(-c3ccccc3)c2n1 > 9.22 µM, COCCNc1nc(-c2c(C)noc2C)nc2ccccc12 > 46 µM, COc1ccccc1-c1nc(N(C)Cc2ccco2)c2ccccc2n1 > 46 µM, COc1ccccc1-c1cncnc1NCc1ccccc1 > 46 µM, COc1ccccc1-c1nc(NCCN2CCOCC2)c2ccccc2n1 > 46 µM, Cc1ccccc1-c1cc(N(C)Cc2ccco2)ncn1 > 46 µM, CN(C)C(=O)c1ccc(-c2ccc3ncnc(N4CCOCC4)c3c2)cc1 > 46 µM, CS(=O)(=O)Nc1cccc(-c2cncnc2-n2ccnc2)c1 > 46 µM
